Activity calls are given as the source filed them. Calls come from the whole dose curve.

This test can be described thus: Cell Proliferation Assay Versus the ED40515 IL2 Dependent ATL cell lines (AID 1053195). Particulars: ED40515 IL2-dependent ATL cells. From the text: Adult T-cell leukemia (ATL) develops in individuals infected with human T-cell lymphotropic virus-1 (HTLV-1). Clinically, ATL is subclassified into four subtypes: smoldering, chronic, lymphomatous, and acute. Two autocrine loops (IL-2/IL-2Ralpha and IL-15/IL-15Ralpha) and one paracrine stimulation loop that involves IL-9 expression by ATL cells and IL-9Ralpha expression on monocytes are required to maintain viability and proliferation in the smoldering and chronic forms of the disease. These assays examined the differential response profiles for the MIPE library of approved and investigational drugs versus an IL2 dependent and independent matched ATL cell line, with the current submission examining the differential response profiles for drugs on an IL2 dependent matched ATL cell line.
Plate log growing ED40515 +IL2 cells: 1000cells/ well in 5uL phenol red free RPMI +5% FBS +1x p/s, Glutamine using 1536 well white griener tissue culture plates and multidrop cassette acoustic dispensing Columns 1 and 3 DMSO Columns 2 and 4, 9.2 uM Bortezomib Incubate 48 hours for celltiter glo 37C with 5%CO2 and 95% humidity with low evaporation lids Dispense 3 uL per well of cell titer glo with multidrop Incubate for 15 minutes at RT Read on VL/2 using Luminesence Wheel (Filter A)
With `NC(=O)C1CCCc2c1[nH]c1ccc(Cl)cc21` (stereo not given), the Potency was 33.2 µM (active).

In the case of `Cc1cc(C=c2sc3nc4ccccc4n3c2=O)c(C)n1-c1ccccc1`, the Potency was 6.62 µM (active).

For `C[C@]1(c2nc3c(C(N)=O)cccc3[nH]2)CCCN1`, the Potency was 16.6 µM (active).

For `Cn1cc(-c2ccc3nnc(C(F)(F)c4ccc5ncccc5c4)n3n2)cn1`, the Potency is 7.43 µM (active).

As to `CNCc1ccc(-c2[nH]c3cc(F)cc4c3c2CCNC4=O)cc1`, the Potency was 20.9 µM (active).

Consider `CCCS(=O)(=O)Nc1ccc(F)c(C(=O)c2c[nH]c3ncc(Cl)cc23)c1F`, for which the Potency is 16.6 µM (active).

In the case of `CCC(C)n1ncn(-c2ccc(N3CCN(c4ccc(OC[C@H]5CO[C@](Cn6cncn6)(c6ccc(Cl)cc6Cl)O5)cc4)CC3)cc2)c1=O` (stereo not given in full), the Potency is 1.32 µM (active).

As to `Cc1ccc(-n2nc(C(C)(C)C)cc2NC(=O)Nc2ccc(OCCN3CCOCC3)c3ccccc23)cc1`, the Potency is 26.4 µM (active).

`Fc1ccc(Cl)cc1-c1nc(Nc2ccncc2)c2nccnc2n1`: the Potency was 13.2 µM (active).

Take `CN(C)c1ccc(Nc2nc(N)n(C(=O)c3c(F)cccc3F)n2)cc1`: the Potency is 0.743 µM (active).

As to `COc1ccc(-c2ccc3c(N4CCOC[C@H]4C)nc(N4CCOC[C@H]4C)nc3n2)cc1CO`, the Potency is 0.0935 µM (active).

Turning to `CC(c1cc2ccccc2s1)N(O)C(N)=O` (stereo not given), the Potency was 67.9 µM (active).

As for `Cc1c(CCOc2ccc(C(=O)O)cc2)c2cc(Cl)ccc2n1C(c1ccccc1)c1ccccc1`, the Potency was 23.5 µM (active).

For `COc1ccccc1[C@H](c1cccc2ccccc12)[C@@](C)(C#N)C(=O)N1CCC(c2cccc(C(F)(F)F)c2)CC1`, the Potency is 2.64 µM (active).

With `COc1cc2c(cc1OC)CN(CCc1ccc(NC(=O)c3cccc4c(=O)c5cccc(OC)c5[nH]c34)cc1)CC2`, the Potency is 16.6 µM (active).

Turning to `O=C(Nc1ccc(F)c(C(F)(F)F)c1)Nc1nnc(-c2ccncc2)s1`, the Potency is 0.935 µM (active).

Turning to `CN(C(=O)c1ccc(F)cc1C(F)(F)F)C1CCN(c2nnc(-c3ccnn3C)c3ccccc23)CC1`, the Potency is 2.96 µM (active).

Take `Cc1csc(NC(=O)c2sc3nc4c(c(C(F)(F)F)c3c2N)CCC4)n1`: the Potency was 18.7 µM (active).

As to `CCC(C)N(C)C(=O)c1cc2ccccc2c(-c2ccccc2Cl)n1` (stereo not given), the Potency was 11.8 µM (active).

With `COc1ccc2nc(S(=O)Cc3ncc(C)c(OC)c3C)[nH]c2c1` (stereo not given), the Potency was 23.5 µM (active).

For the compound `O=C(Nc1nc2ccccc2n1CCN1CCOCC1)c1cccc([N+](=O)[O-])c1`, the Potency was 10.5 µM (active).

On to `Cn1cnc2c(F)c(Nc3ccc(Br)cc3Cl)c(C(=O)NOCCO)cc21`, for which the Potency is 16.6 µM (active).

Regarding `Cc1cc(-c2ccc(CC(=O)Nc3ccc(-c4cccnc4)cc3)cc2)ccn1`, the Potency was 4.18 µM (active).

Regarding `O=S(=O)(N=Cc1c(O)ccc2ccccc12)c1cccs1`, the Potency is 20.9 µM (active).

As for `OCCn1cc(-c2cnc3nnn(Cc4ccc5ncccc5c4)c3n2)cn1`, the Potency was 18.7 µM (active).

Turning to `CS(=O)(=O)c1cccc(CNc2nc(Nc3ccc4c(c3)CCC(=O)N4)ncc2C(F)(F)F)c1`, the Potency was 3.32 µM (active).

Consider `COc1c(Cl)cc2c([nH]c3cnccc32)c1NC(=O)c1cccnc1C`, for which the Potency is 33.2 µM (active).

For the compound `CCC(C)(C)C(=O)O[C@H]1C[C@@H](C)C=C2C=C[C@H](C)[C@H](CC[C@@H]3C[C@@H](O)CC(=O)O3)[C@H]21`, the Potency is 3.17 µM (active).

Turning to `COc1ccc(-c2oc3cc(OC)ccc3c2C(=O)c2ccc(C#N)cc2)cc1`, the Potency is 20.9 µM (active).

As to `CS(=O)(=O)c1ccc(C(=O)Nc2ccc(Cl)c(-c3ccccn3)c2)c(Cl)c1`, the Potency was 13.2 µM (active).

Consider `O=C(O)[C@@H](c1ccc(OCc2ccc3ccccc3n2)cc1)C1CCCC1`, for which the Potency was 26.4 µM (active).

Consider `Cc1ccc2c(c1)C(=O)[C@@]1(O)CCN(c3ccccc3)C1=N2`, for which the Potency was 13.2 µM (active).

On to `O=C(OCC#CCSc1nnc(-c2ccc3ccccc3c2)o1)c1cc2ccccc2s1`, for which the Potency is 11.8 µM (active).

As for `OC[C@H](Cc1ccccc1)Nc1nc(Oc2ccc3c(c2)CCC3)nc2c1ncn2Cc1ccc(-c2ccccc2)cc1`, the Potency was 13.2 µM (active).

As for `O=C(c1cc(Cc2n[nH]c(=O)c3ccccc23)ccc1F)N1CCN(C(=O)C2CC2)CC1`, the Potency is 16.6 µM (active).

As for `CCC(=O)N[C@H]1CC[C@H](C(=O)N(C)c2ccc(-c3nc4ccccc4o3)cc2)C1`, the Potency is 3.32 µM (active).

Turning to `Cc1cc([C@@H](C)Nc2ccccc2C(=O)O)c2nc(N3CCOCC3)cc(=O)n2c1`, the Potency was 1.05 µM (active).

As to `Cc1cccc(-c2[nH]c(C(C)(C)C)nc2-c2ccc3nccnc3c2)n1`, the Potency was 16.6 µM (active).

`Cc1cccc(-c2nn(C(=S)Nc3ccccc3)cc2-c2ccnc3ccccc23)n1`: the Potency was 2.35 µM (active).

For the compound `CN[C@@H](C)C(=O)N[C@H]1CCCC[C@H]2CC[C@@H](C(=O)N[C@@H](c3ccccc3)c3cn(CCCCc4ccc(CCCCn5cc([C@@H](NC(=O)[C@@H]6CC[C@@H]7CCCC[C@H](NC(=O)[C@H](C)NC)C(=O)N76)c6ccccc6)nn5)cc4)nn3)N2C1=O`, the Potency is 23.5 µM (active).
